# Data as given in PubChem BioAssay (EPA / NIEHS).
# The source made the active and inactive calls. How the source made its calls: active means hit-call score of the fitted dose curve at least 0.9, where 1 is the maximum; inactive means score below 0.9.
# Read-out: not listed separately
# Experiment: BSK_CASM3C_Proliferation: Cell Proliferation Assessment in the BioMAP Diversity Plus: CASM3C Assay (AID 2283047);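 further: sulforhodamine B total protein stain as relative cell number at 560 nm; sub-confluent cells exposed 48 h before staining; fitted both ways against DMSO so gain or loss of cell number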
# Conditions: primary human coronary artery smooth muscle cells
Structure (SMILES),outcome,AC50
COCCOC[C@H](CC1(C(=O)NC2CCC(C(=O)O)CC2)CCCC1)C(=O)Oc1ccc2c(c1)CCC2 (stereo partly drawn),inactive,
CC(=O)OC/C=C(\C)CCC=C(C)C,inactive,
Cc1cccc(Nc2cc(Cl)nc(SCC(=O)O)n2)c1C,inactive,
CC=Cc1ccc(O)c(OC)c1,inactive,
CCNc1cccc(C)c1,inactive,
O=C(OCCCCCOC(=O)c1ccccc1)c1ccccc1,inactive,
O=c1[nH]cc(F)c(=O)[nH]1,,13.7 µM (active)
NCC1(Cc2noc(=O)[nH]2)CCCCC1,inactive,
Oc1ccc2ccccc2c1N=Nc1ccccc1,inactive,
Cc1cc(=O)[nH]c(=S)[nH]1,inactive,
NC(=O)Cn1c(=O)cc(CCN2CCN(c3nccc4sccc34)CC2)c2ccc(F)cc21,inactive,
CC(C)c1ccc(C(=O)N=C(N)N)cc1S(C)(=O)=O,inactive,
C1CCC(SSC2CCCCC2)CC1,,34.1 µM (active)
CCCCN(CCCC)CCCC,inactive,
OC[C@@H](O)[C@@H](O)[C@H](O)[C@H](O)CO,inactive,
CC(C)(C)c1cc(O)c(C(C)(C)C)cc1O,inactive,
NS(=O)(=O)c1cc2c(cc1Cl)NCNS2(=O)=O,inactive,
Cc1nc(-c2ccc3c(c2)CCN(CCC2CCC(NC(=O)/C=C/c4ccc(F)cc4)CC2)CC3)no1 (stereo not drawn),,5.83 µM (active)
CC(=O)C(C)=CC1C(C)=CCCC1(C)C (stereo not drawn),inactive,
CCCCCCOCCO,inactive,
C[Si]1(C)O[Si](C)(C)O[Si](C)(C)O[Si](C)(C)O1,inactive,
Oc1ccc2c(c1)OC[C@@H](N1CCC(O)(c3ccc(F)cc3)CC1)[C@H]2O,inactive,
CN1CCN(Cc2cc(-c3ccc4[nH]c(=O)oc4c3)co2)[C@@H](c2ccc(F)cc2)C1,,12.3 µM (active)
CCOC(=O)C(C)(C)Oc1ccc(Cl)cc1,inactive,
C=CCc1ccc(O)c(OC)c1,inactive,
COc1cc(S(=O)(=O)O)c(C)cc1N=Nc1c(O)ccc2cc(S(=O)(=O)O)ccc12,inactive,
CCCc1cc(=O)[nH]c(=S)[nH]1,inactive,
O=[N+]([O-])C(CO)(CO)CO,inactive,
CC1=C(/C=C/C(C)=C/C=C/C(C)=C/CO)C(C)(C)CCC1,,20.9 µM (active)

# Read-out: Monokine induced gamma interferon (MIG), CXCL9 (gene 4283)
# Experiment: BSK_CASM3C_MIG: BioMAP Diversity Plus: CASM3C Assay for Monokine induced gamma interferon (MIG) Biomarker Activity (AID 2283048);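 further: MIG protein level measured by ELISA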
# Conditions: primary human coronary artery smooth muscle cells; actives raise or lower the signal
Structure (SMILES),outcome,AC50
COCCOC[C@H](CC1(C(=O)NC2CCC(C(=O)O)CC2)CCCC1)C(=O)Oc1ccc2c(c1)CCC2 (stereo partly drawn),inactive,
CC(=O)OC/C=C(\C)CCC=C(C)C,inactive,
Cc1cccc(Nc2cc(Cl)nc(SCC(=O)O)n2)c1C,inactive,
CC=Cc1ccc(O)c(OC)c1,inactive,
CCNc1cccc(C)c1,inactive,
O=C(OCCCCCOC(=O)c1ccccc1)c1ccccc1,inactive,
O=c1[nH]cc(F)c(=O)[nH]1,inactive,
NCC1(Cc2noc(=O)[nH]2)CCCCC1,inactive,
Oc1ccc2ccccc2c1N=Nc1ccccc1,inactive,
Cc1cc(=O)[nH]c(=S)[nH]1,inactive,
NC(=O)Cn1c(=O)cc(CCN2CCN(c3nccc4sccc34)CC2)c2ccc(F)cc21,inactive,
CC(C)c1ccc(C(=O)N=C(N)N)cc1S(C)(=O)=O,inactive,
C1CCC(SSC2CCCCC2)CC1,inactive,
CCCCN(CCCC)CCCC,inactive,
OC[C@@H](O)[C@@H](O)[C@H](O)[C@H](O)CO,inactive,
CC(C)(C)c1cc(O)c(C(C)(C)C)cc1O,inactive,
NS(=O)(=O)c1cc2c(cc1Cl)NCNS2(=O)=O,inactive,
Cc1nc(-c2ccc3c(c2)CCN(CCC2CCC(NC(=O)/C=C/c4ccc(F)cc4)CC2)CC3)no1 (stereo not drawn),,11.7 µM (active)
CC(=O)C(C)=CC1C(C)=CCCC1(C)C (stereo not drawn),inactive,
CCCCCCOCCO,inactive,
C[Si]1(C)O[Si](C)(C)O[Si](C)(C)O[Si](C)(C)O1,inactive,
Oc1ccc2c(c1)OC[C@@H](N1CCC(O)(c3ccc(F)cc3)CC1)[C@H]2O,inactive,
CN1CCN(Cc2cc(-c3ccc4[nH]c(=O)oc4c3)co2)[C@@H](c2ccc(F)cc2)C1,inactive,
CCOC(=O)C(C)(C)Oc1ccc(Cl)cc1,inactive,
C=CCc1ccc(O)c(OC)c1,inactive,
COc1cc(S(=O)(=O)O)c(C)cc1N=Nc1c(O)ccc2cc(S(=O)(=O)O)ccc12,inactive,
CCCc1cc(=O)[nH]c(=S)[nH]1,inactive,
O=[N+]([O-])C(CO)(CO)CO,inactive,
CC1=C(/C=C/C(C)=C/C=C/C(C)=C/CO)C(C)(C)CCC1,inactive,
